According to the supplement of paper PMC6555819:

What was measured:
Assay in all cases: PBM binding z-score (relative to random genomic background probes); higher = stronger binding; sequences stand for … in GC…GCGATTGACAGCGTAGAATGAAGG
[1] = test system: FXR:RXRa (NR concentration 270 nM, RXRa partner concentration 90 nM)
Method in brief: (§1)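 Each nuclear receptor dimer, without ligand, was incubated for 1 h on custom Agilent 4×180K protein-binding microarrays. Binding was detected with antibodies against each partner (one per run), and scanned fluorescence was regression-normalized. The binding z-scores are referenced to random human genomic background probes.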

[2] = test system: LXRa:RXRa (NR concentration 270 nM, RXRa partner concentration 90 nM)
Method in brief: as §1

[3] = test system: LXRa homodimer (NR concentration 270 nM)
Method in brief: as §1

[4] = test system: LXRb:RXRa (NR concentration 270 nM, RXRa partner concentration 90 nM)
Method in brief: as §1

[5] = test system: LXRb homodimer (NR concentration 270 nM)
Method in brief: as §1

[6] = test system: PPARa:RXRa (NR concentration 270 nM, RXRa partner concentration 90 nM)
Method in brief: as §1

[7] = test system: PPARg:RXRa (NR concentration 180 nM, RXRa partner concentration 90 nM)
Method in brief: as §1

[8] = test system: PPARg:RXRa 270nM:90nM, anti-RXR (NR concentration 270 nM, RXRa partner concentration 90 nM)
Method in brief: as §1

[9] = test system: PPARg:RXRa 30nM:10nM, anti-RXR (NR concentration 30 nM, RXRa partner concentration 10 nM)
Method in brief: as §1

[10] = test system: PPARg:RXRa 90nM:30nM, anti-RXR (NR concentration 90 nM, RXRa partner concentration 30 nM)
Method in brief: as §1

Row | Sequence | PBM binding z-score [1] | PBM binding z-score [2] | PBM binding z-score [3] | PBM binding z-score [4] | PBM binding z-score [5] | PBM binding z-score [6] | PBM binding z-score [7] | PBM binding z-score [8] | PBM binding z-score [9] | PBM binding z-score [10]
1 | TCATATAGGTAAACACGTGAAAGTCCGTAAGTTA | 0.505 | 0.566 | 0.235 | 0.56 | 0.236 | 1.33 | 1.16 | 2.12 | 3.63 | 2.89
2 | CTCGAAAGGTCGTGCTCAGGTGAGAATACCAAAC | 5.2 | 3.74 | 0.081 | 3.51 | 0.321 | 4.86 | 2.81 | 3.77 | 1.19 | 2.44
3 | GCTCGGAGGCCAAGGTCAGAGCTTTGTCCGTAGA | 1.41 | 1.03 | -0.427 | 0.907 | -1.5 | 1.85 | 0.0755 | 1.47 | -0.393 | 0.573
4 | CCTAGCAGGCCAGGGACACTCAAGCATTTCGCTT | -0.315 | -0.301 | -0.372 | -0.68 | -0.928 | -0.453 | 0.0348 | -0.505 | -0.943 | -0.701
5 | CCAGACAGGTGAGAAGGCAACTCAGCCTCGATTA | 0.0587 | -0.0895 | -0.234 | -0.403 | -0.663 | 0.376 | 0.575 | 0.793 | -0.21 | 0.329
6 | ACTATTAGTTGATTTAGGGCAACCGATACGACGC | 0.352 | 0.0302 | 0.44 | 0.0865 | 1.19 | 0.816 | 0.99 | 0.588 | 0.446 | 0.717
7 | TCTTGTAGATCAATAGAGGTTATGAAAGTGCGCT | 0.99 | 3.56 | 0.696 | 1.68 | 0.325 | 1.9 | 0.356 | 2.08 | 2.99 | 2.41
8 | ATCTCTAGCTAAAAGTTCAGTGAATCCCGAGGAT | 0.149 | 0.948 | 1.36 | 0.693 | 0.99 | 0.474 | 0.264 | 1.29 | 0.52 | 0.949
9 | ATCGAAAGTTCGAGGTGAGTATAGAGAAAGGGAA | 0.831 | 1 | -0.204 | 0.703 | -0.225 | 1.76 | 0.648 | 0.797 | 0.3 | 0.478
10 | GCTGCTAGGTCAGGTTCGTCAGCTAACGGGTACG | 1.58 | 0.945 | -0.287 | 0.33 | -0.46 | 1.6 | 0.685 | 1.21 | -0.222 | 0.283
11 | CCTTACGGGTCACTGACAGGTTAAAGCATTTGGA | 5.65 | 4.59 | 0.409 | 3.69 | -0.38 | 5.05 | 4.6 | 4.5 | 1.97 | 3.25
12 | GCGACTGGGGCATCAGCAGGTTACAATAACTTAA | -0.294 | -0.143 | -0.328 | 0.834 | -0.691 | 1.24 | 1.02 | 0.768 | -0.192 | 0.171
13 | CCTCAGAGGACAACAGGAGGTCAGAGCTGCCAGA | 1.05 | 2.25 | 2.4 | 1.34 | -0.195 | 2.09 | 0.662 | 0.51 | -0.374 | -0.163
14 | AGAAAGAGGGCACGCTGAGTTGATAGCAGAGTAG | 1.1 | 1.24 | -0.317 | 0.624 | -0.685 | 2.59 | 1.83 | 1.95 | 0.315 | 1.09
15 | TAGCCTAGGTCATGCCGGCCAGTATAGTGTCGGC | 3.44 | 2.68 | 0.0179 | 1.57 | -0.0168 | 3.07 | 1.99 | 2.08 | 0.0348 | 1.34
16 | ACTATTAGTTGACTTAGGGCAACCGCTACGACGC | 0.0697 | 0.317 | -0.0272 | -0.056 | 0.492 | -0.0454 | 0.482 | -0.131 | 0.1 | -0.0911
17 | CGTCCATGGTCAAAGGTCAGTGAAGAGATGACGG | 3.85 | 3.63 | 0.607 | 3.29 | 0.097 | 4.92 | 7.27 | 7.01 | 5.64 | 7.4
18 | AGTCAAAGTTTACTAGGTAACGTAAGATTCAGCT | -0.0676 | 0.666 | 0.138 | 0.287 | 0.0239 | 2.28 | 3.46 | 3.72 | 1.13 | 2.53
19 | TCTATAAGTTGATTAGGGCAACCGAAACAGCGGA | 0.561 | 0.285 | 0.0111 | 0.135 | -0.0997 | 1.13 | 0.429 | 2.02 | 3.59 | 2.83
20 | ATATGTATGTTAGCTGGGGTCATTCAGACTAGGC | 3.96 | 4.22 | 1.92 | 4.33 | 1.31 | 4.48 | 2.06 | 2.85 | 1.26 | 2.08
21 | CCGAGTAGGTTATGGGGAATTCAGGCAACGGTGA | 0.109 | 0.544 | 0.111 | 0.918 | 0.311 | 1.23 | 1.46 | 2.43 | 0.671 | 1.48
22 | CCTAGTTGGTCAGGAGGTAACACACCGGATATGA | 0.273 | 0.0725 | 0.325 | 0.204 | -0.0466 | 0.433 | 0.902 | 1.08 | 0.0146 | 0.419
23 | TCGAGTAGGTTAGGGCCATTCAGAATGGCGTCGA | 0.218 | -0.0329 | -0.658 | -0.207 | -1.05 | 0.58 | 0.0561 | 0.722 | 0.497 | 0.65
24 | CCTAACGGGTCACTGACAGGTTATAGCATTTGGA | 4.16 | 3.46 | 0.268 | 2.65 | -0.0444 | 4.42 | 3.07 | 3.01 | 0.84 | 1.88
